Compounds with a hit are over-represented: about 2.1% of the library has one in this group of screens.
KLF5 inh: kruppel-like factor 5 inhibition; inhibition, % at 5 µM; DLD-1 KLF5 promoter-luciferase reporter, luminescence; AID 1700; 290,000 tested, 0.23% active;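 active = inhibition above a per-plate limit of that plate's mean compound inhibition plus 3 SD, cut at about 60% in these data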;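 note: higher means less KLF5 promoter-driven luciferase light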
HIF act: HIF pathway transcriptional activation | activation, % at 7.5 µM (by protocol) | U2OS HRE-luciferase reporter, luminescence; normalized: DMSO 0%, desferrioxamine 100% | 300,000 tested, 0.32% active;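 active = mean activation of at least 10% of the iron chelator positive control signal, with at least half of replicates also reaching 10%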
aSyn UTR inh: 5' untranslated region of α-synuclein, MLPCN primary screen | alpha-synuclein 5'UTR reporter, inhibitor activity | inhibition, % (tested at 7.5 µM) | 300,000 tested, 0.82% active | AID 1813; in the data active = inhibition above about 60%;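 note: H4 neuroglioblastoma cells stably carrying SNCA 5'UTR luciferase fusion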
Platelet DG rel: modulates dense granule release in human platelets; inhibition, %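 (compounds screened at 7.5 µM in platelet-rich plasma)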; 300,000 tested, 0.22% active; AID 1663; human platelet-rich plasma, SFLLRN dense granule ATP release, luminescence;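 active = mean replicate score, as percent of positive control, at or above 50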
Wee1 degr inh: blocks degradation of human Wee1 kinase; HeLa Luc-Wee1K328M stability, luciferase luminescence; 100% = proteasome inhibitor MG132 effect; AID 1321; 220,000 tested, 1.2% active; reporter increase, % at 5 µM;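 active = activation above the mean of all tested compounds plus 3 SD, set per screening run, cut at about 8.8% in these data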;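 note: cells exposed to compound for 20 h before luminescence read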
Target sequence (P30291 whole entry K328M): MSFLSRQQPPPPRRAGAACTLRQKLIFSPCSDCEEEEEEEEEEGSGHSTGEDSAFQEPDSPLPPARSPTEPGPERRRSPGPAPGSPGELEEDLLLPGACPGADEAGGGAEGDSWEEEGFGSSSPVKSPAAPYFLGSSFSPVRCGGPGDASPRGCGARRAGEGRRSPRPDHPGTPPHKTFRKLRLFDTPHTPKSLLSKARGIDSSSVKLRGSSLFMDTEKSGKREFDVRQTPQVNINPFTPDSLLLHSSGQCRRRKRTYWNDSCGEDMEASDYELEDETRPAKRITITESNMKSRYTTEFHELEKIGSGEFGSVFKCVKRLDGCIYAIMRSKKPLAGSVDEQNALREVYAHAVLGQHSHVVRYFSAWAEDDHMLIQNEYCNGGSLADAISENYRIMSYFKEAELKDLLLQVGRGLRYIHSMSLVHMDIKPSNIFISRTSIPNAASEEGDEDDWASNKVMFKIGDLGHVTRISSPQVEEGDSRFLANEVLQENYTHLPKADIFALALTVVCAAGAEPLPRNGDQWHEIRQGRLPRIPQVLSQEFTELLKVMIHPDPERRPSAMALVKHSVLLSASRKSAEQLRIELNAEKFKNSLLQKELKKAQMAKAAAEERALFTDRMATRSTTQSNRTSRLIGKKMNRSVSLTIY
Wee1 degr conf: human Wee1 degradation inhibition, confirmation. shares compounds with Wee1 degr inh. HeLa Luc-Wee1K328M degradation, luminescence; vehicle 0%, proteasome-blocked wells 100%. activation, % at 5 µM. 1,100 tested, 4% active; in the data active = activation above about 8.9%
Large screens that a line does not name were inactive (follow-up assays come after a bar, where shown).

Cc1cccc(C)c1NC(=O)c1c(-c2ccccc2)noc1C	Wee1 degr inh 11 | Wee1 degr conf inactive
O=C(NCCCN1CCOCC1)C(=O)N/N=C/c1c(Cl)cccc1Cl	Wee1 degr inh 16.1 | Wee1 degr conf inactive
Cc1ccc(O)c(NC(=O)c2cc([N+](=O)[O-])ccc2Cl)c1	Wee1 degr inh 11.0 | Wee1 degr conf inactive
CC(Oc1ccc(F)cc1)C(=O)Nc1ccc2ccccc2c1 (centres undefined)	none
CC(C)c1ccc(CN2CCC(Oc3ccc(C(=O)N4CCCC4)cc3)CC2)cc1	none (no result: Wee1 degr inh)
C=CCn1c(N)c(C(=O)Nc2ccccc2)c2nc3ccccc3nc21	aSyn UTR inh inconclusive, Wee1 degr inh 14.8 | Wee1 degr conf inactive
COc1cccc2sc(Nc3nc(-c4cc5ccccc5oc4=O)cs3)nc12	none
COCCOC(=O)c1c(C)oc2ccc(OCc3ccccc3)cc12	Wee1 degr inh 13.7 | Wee1 degr conf inactive
Cc1ccc(-c2onc3ccc(C=O)cc23)cc1	none
COCCCC1CCN(C(=O)c2cc(COc3ccc(C)nc3)on2)CC1	none (no result: Wee1 degr inh)
CCc1ccc(-n2c(=O)c3c(C)c(C(=O)N(C)C)sc3n(CC(=O)NCc3ccco3)c2=O)cc1	none
COc1ccc(-c2ccc(SCC(=O)Nc3cccc(C(C)=O)c3)nn2)cc1OC	Wee1 degr inh 12 | Wee1 degr conf inactive
Cc1ccc(NC(=O)CCC(=O)c2cccs2)c(O)c1	Wee1 degr inh 15 | Wee1 degr conf inactive
CN(CC(=O)NCCCc1ccccc1)S(=O)(=O)c1ccc(Br)cc1	none (no result: Platelet DG rel, Wee1 degr inh)
CCCn1c2c(c(=N)c3c1CCC3)CCC2	none
COc1ccc(CCC(=O)N(C)CC(=O)Nc2cc(C)ccc2C)cc1	Wee1 degr inh 17.4 | Wee1 degr conf inactive
Cc1ccc2cc3c(N)c(C(=O)Nc4c(C)[nH]c(=O)[nH]c4=O)sc3nc2c1	Wee1 degr inh 12 | Wee1 degr conf inactive
O=[N+]([O-])c1cccnc1SCc1ccccc1	none (no result: Wee1 degr inh)
O=C(Oc1ccc2ccccc2c1)c1ccco1	none
O=C(COc1ccc(C(=O)c2ccc(F)cc2)cc1)NCc1ccc(F)cc1	Wee1 degr inh 11 | Wee1 degr conf 14
Cc1csc(SC(C)C(=O)NCC2CCCO2)n1 (centres undefined)	none (no result: KLF5 inh, Wee1 degr inh)
COC(=O)C1NN=C(C(=O)c2ccc(Cl)cc2)C1c1ccc(OC)cc1 (centres undefined)	none
CN(C)CCCNC(=O)C1(O)c2cc(Br)ccc2NC(=O)N1c1ccc(Cl)cc1 (centres undefined)	none (no result: Wee1 degr inh)
COC(=O)c1ccc(COc2ccccc2/C=C(\C#N)C(=O)Nc2ccccc2C)cc1	Wee1 degr inh 20.3 | Wee1 degr conf inactive
CC(=O)c1cccc(NC(=O)N2CCC(c3ccc(C)cc3)C2)c1 (centres undefined)	Wee1 degr inh 13.5 | Wee1 degr conf inactive
O=C(CN1CCN(c2ccccn2)CC1)N1CC(O)CO1 (centres undefined)	Wee1 degr inh 18.2 | Wee1 degr conf inactive
NC(=O)CCS(=O)(=O)c1ccccc1	none
CCOC(=O)c1c2n(c3ccc(O)cc13)CCC2	Wee1 degr inh 11 | Wee1 degr conf inactive
COc1ccc(Br)cc1CNC(=O)CCCc1cn(C)c2ccccc12	Wee1 degr inh 11 | Wee1 degr conf inactive
COc1ccc(CNC(=O)COc2ccc(C(=O)c3ccc(F)cc3)cc2)cc1	none
COc1cccc(CNCc2cccnc2)c1OCc1ccccc1	Wee1 degr inh 12.8 | Wee1 degr conf inactive
CCOc1cc(O)c(-c2[nH]ncc2-c2nc(C)cs2)cc1CC	none
O=C(CN1CCOCC1)N1CCN(c2ccc3ccccc3n2)CC1	none (no result: HIF act, aSyn UTR inh, Platelet DG rel)
CC(C)[n+]1ccn(C2=C([O-])c3ccccc3C(=O)/C2=N\S(=O)(=O)c2ccccc2)c1	none
CCN(CC)CCN(C(=O)CCS(=O)(=O)c1ccccc1)c1nc2c(C)cc(C)cc2s1	none (no result: Wee1 degr inh)
NS(=O)(=O)c1ccc(NC(=O)CN2C(=O)c3ccccc3C2=O)cc1	Wee1 degr inh 19.2 | Wee1 degr conf inactive
Cc1c(NC(=O)C(C)OC(=O)c2cccs2)c(=O)n(-c2ccccc2)n1C (centres undefined)	Wee1 degr inh 30 | Wee1 degr conf inactive
Cn1c2c(c(=O)n(C)c1=O)C(CC(=O)Nc1ccc(F)cc1)C(=O)N2 (centres undefined)	Wee1 degr inh 11 | Wee1 degr conf inactive
CC(C)(C)c1ccc(/C=N/NC(=S)NCc2ccccc2)cc1	Wee1 degr inh 17 | Wee1 degr conf inactive
CN(C)c1ccc(C(=O)Nc2ccc(S(=O)(=O)Nc3nccs3)cc2)cc1	none (no result: Wee1 degr inh)
N#CC(C(N)=O)=C1CCCCC1	none
Cc1ccc(NC(=O)c2cncc(Br)c2)c(O)c1	Wee1 degr inh 12.2 | Wee1 degr conf inactive
O=C(Nc1ccon1)c1cccc(S(=O)(=O)N2CCCC2)c1	Wee1 degr inh 29.0 | Wee1 degr conf inactive
COc1cc(/C=N/N=C(/C(=O)c2ccccc2)c2ccccc2)cc(OC)c1O	Wee1 degr inh 12 | Wee1 degr conf inactive
O=C(C1=C[C@@H](c2coc3ccccc3c2=O)C[C@@H](OCc2ccc(CO)cc2)O1)N1CCN(Cc2ccc3c(c2)OCO3)CC1	Wee1 degr inh 23 | Wee1 degr conf inactive
COc1ccc2nc(Nc3nc(C)c(C(C)=O)s3)sc2c1	Wee1 degr inh 12 | Wee1 degr conf inactive
COCCN1CCN(C(=O)C2CCC(=O)N(Cc3cccc(C(F)(F)F)c3)C2)CC1 (centres undefined)	none (no result: Wee1 degr inh)
C/C(=N\NC(=O)c1ccc(Br)o1)c1cc2c(cc1NC(=O)CCC(=O)O)OCO2	none (no result: HIF act, aSyn UTR inh, Platelet DG rel, Wee1 degr inh)
CCOc1cc(C(c2c(C)[nH][nH]c2=O)c2c(C)[nH][nH]c2=O)ccc1OCc1ccc([N+](=O)[O-])cc1	none
COc1ccc(S(=O)(=O)NNC(=O)C23CC4CC(CC(C4)C2)C3)cc1[N+](=O)[O-]	none (no result: KLF5 inh, Wee1 degr inh)
Cc1ccc2c(c1)Sc1c(ccc3ccccc13)N2	none
COc1ccccc1N1CCN(C2CCCN(C(=O)c3cc(C4CC4)on3)C2)CC1 (centres undefined)	none (no result: Wee1 degr inh)
COc1cccc(N2CCN(C(=O)c3ccc(CS(=O)Cc4ccc(Cl)cc4)o3)CC2)c1 (centres undefined)	none (no result: Wee1 degr inh)
COCCCNC(=O)C1CCC(CNS(=O)(=O)c2ccc(Cl)cc2)CC1 (centres undefined)	none
CC(C)CC(=O)Nc1nnc(SCC(=O)NC2CCCCC2)s1	none (no result: Wee1 degr inh)
COc1ccccc1-c1nnc(SCC(=O)N2CCOCC2)o1	Wee1 degr inh 11.5 | Wee1 degr conf inactive
CSc1nc(-c2ccc(C)cc2)nc(C(Cl)Cl)n1	none
O=C(NCc1ccc(OC(F)(F)F)cc1)C12CN(Cc3ccccc3)CC1C(c1cccc([N+](=O)[O-])c1)=NO2 (centres undefined)	Wee1 degr inh 26 | Wee1 degr conf inactive
O=C(Nc1ccc(N2CCCCC2)cc1)c1ccc(F)cc1	Wee1 degr inh 10.9 | Wee1 degr conf inactive
COc1ccccc1-c1nnc(SCC(=O)N2CCCCC2)o1	none (no result: Wee1 degr inh)
O=C(NC(=S)Nc1ccc2c(c1)OCCO2)c1cccc(Br)c1	none

Assay outcomes: PubChem BioAssay, several laboratories
